Laboratory results from the supplement of paper PMC12067093, “Discovery and optimisation of a covalent ligand for TRIM25 and its application to targeted protein ubiquitination” (Chemical Science, 2025).
About 21,000 targets were measured; listed, in parts, are those with the largest changes and a random draw of the rest.

Compound: CC1Cc2ccccc2N1C(=O)C1CCCN(C1)C(=O)CCl (mixture of isomers) [TRIM25 ligand 11 (diastereomer mixture)]
Assay: probe-labelled cysteine peptide fold change vs DMSO (competition) (log2 fold change); higher = less target engagement (more negative = stronger competition)
Details: THP-1, incubation time: 4 h
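Note: competitive chemoproteomic profiling in live THP-1 cells with an iodoacetamide desthiobiotin (IA-DTB) probe, comparing probe-labelled peptide intensities in compound-treated cells against DMSO-treated controls.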

Chain of UniProt A4D1P6 (A4D1P6 whole entry, looked up): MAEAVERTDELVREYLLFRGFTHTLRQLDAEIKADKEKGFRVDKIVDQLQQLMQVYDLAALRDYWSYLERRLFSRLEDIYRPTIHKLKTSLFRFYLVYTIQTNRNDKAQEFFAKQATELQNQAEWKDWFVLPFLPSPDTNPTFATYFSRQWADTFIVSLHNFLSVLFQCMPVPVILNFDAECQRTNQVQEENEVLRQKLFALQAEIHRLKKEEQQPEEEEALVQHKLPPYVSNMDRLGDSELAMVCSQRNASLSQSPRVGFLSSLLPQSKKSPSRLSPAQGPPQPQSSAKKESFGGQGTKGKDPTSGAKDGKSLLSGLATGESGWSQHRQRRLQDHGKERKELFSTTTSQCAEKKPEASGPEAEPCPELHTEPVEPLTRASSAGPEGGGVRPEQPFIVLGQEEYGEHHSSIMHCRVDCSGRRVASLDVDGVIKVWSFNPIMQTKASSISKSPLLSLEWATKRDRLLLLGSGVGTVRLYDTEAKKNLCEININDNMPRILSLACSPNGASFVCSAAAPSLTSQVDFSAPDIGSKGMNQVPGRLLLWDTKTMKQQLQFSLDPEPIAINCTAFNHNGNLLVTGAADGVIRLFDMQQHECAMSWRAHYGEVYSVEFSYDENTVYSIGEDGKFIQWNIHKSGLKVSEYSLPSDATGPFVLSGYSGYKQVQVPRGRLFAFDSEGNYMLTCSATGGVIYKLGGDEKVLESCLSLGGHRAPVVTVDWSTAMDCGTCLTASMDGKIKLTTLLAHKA
Chain of UniProt Q9NNW7 (Q9NNW7 whole entry, looked up): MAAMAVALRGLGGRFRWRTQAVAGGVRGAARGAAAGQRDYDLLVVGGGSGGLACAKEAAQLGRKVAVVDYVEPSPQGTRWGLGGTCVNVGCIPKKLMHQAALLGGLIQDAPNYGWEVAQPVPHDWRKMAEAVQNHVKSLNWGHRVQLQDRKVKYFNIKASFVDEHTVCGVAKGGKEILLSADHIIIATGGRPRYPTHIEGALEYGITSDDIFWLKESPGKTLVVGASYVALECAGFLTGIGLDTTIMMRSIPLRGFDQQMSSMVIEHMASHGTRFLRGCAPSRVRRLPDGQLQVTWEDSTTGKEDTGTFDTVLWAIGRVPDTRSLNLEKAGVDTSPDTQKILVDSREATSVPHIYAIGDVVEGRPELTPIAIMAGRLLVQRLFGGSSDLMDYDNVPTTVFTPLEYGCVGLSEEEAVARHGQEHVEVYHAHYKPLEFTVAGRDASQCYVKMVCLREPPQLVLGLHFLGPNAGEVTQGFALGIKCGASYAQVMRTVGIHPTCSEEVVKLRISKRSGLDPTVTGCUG
Chain of UniProt Q9H7D7 (Q9H7D7 whole entry, looked up): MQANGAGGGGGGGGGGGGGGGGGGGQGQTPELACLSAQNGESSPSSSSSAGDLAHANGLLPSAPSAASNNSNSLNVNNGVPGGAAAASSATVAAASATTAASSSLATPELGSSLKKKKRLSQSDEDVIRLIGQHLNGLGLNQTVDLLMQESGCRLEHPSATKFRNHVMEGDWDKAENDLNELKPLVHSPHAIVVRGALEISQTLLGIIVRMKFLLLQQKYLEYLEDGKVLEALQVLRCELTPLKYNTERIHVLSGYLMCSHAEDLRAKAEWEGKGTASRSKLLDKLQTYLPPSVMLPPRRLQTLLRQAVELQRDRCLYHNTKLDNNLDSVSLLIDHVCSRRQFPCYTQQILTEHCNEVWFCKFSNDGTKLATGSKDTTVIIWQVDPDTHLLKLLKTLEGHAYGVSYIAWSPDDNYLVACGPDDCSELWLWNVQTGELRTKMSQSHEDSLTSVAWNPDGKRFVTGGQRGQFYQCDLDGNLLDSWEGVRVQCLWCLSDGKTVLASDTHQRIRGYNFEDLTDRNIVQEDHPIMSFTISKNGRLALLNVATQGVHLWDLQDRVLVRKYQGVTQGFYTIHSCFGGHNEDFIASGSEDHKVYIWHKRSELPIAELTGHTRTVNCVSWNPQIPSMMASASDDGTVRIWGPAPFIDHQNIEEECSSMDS
Chain of UniProt Q9C0B0 (Q9C0B0 whole entry, looked up): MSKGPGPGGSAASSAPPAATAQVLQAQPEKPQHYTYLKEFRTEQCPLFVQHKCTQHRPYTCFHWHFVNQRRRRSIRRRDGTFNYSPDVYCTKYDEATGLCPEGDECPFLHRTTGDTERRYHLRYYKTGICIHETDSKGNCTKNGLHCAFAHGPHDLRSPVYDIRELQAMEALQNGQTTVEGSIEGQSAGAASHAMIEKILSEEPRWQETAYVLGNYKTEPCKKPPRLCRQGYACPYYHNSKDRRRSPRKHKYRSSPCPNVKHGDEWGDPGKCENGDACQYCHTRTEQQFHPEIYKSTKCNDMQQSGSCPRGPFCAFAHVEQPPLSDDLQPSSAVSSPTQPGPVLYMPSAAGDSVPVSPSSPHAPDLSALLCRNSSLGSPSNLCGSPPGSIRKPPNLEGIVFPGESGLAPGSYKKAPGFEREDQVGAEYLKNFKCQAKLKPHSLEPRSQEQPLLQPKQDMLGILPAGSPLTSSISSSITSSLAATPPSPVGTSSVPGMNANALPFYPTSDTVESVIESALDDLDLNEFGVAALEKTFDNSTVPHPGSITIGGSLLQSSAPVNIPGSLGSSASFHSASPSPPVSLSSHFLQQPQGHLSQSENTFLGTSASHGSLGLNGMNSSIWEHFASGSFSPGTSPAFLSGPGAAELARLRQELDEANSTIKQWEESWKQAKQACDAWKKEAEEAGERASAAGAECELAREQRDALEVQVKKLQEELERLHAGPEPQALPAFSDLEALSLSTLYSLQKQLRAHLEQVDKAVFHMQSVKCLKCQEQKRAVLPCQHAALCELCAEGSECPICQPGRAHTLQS
Chain of UniProt O94967 (O94967 whole entry, looked up): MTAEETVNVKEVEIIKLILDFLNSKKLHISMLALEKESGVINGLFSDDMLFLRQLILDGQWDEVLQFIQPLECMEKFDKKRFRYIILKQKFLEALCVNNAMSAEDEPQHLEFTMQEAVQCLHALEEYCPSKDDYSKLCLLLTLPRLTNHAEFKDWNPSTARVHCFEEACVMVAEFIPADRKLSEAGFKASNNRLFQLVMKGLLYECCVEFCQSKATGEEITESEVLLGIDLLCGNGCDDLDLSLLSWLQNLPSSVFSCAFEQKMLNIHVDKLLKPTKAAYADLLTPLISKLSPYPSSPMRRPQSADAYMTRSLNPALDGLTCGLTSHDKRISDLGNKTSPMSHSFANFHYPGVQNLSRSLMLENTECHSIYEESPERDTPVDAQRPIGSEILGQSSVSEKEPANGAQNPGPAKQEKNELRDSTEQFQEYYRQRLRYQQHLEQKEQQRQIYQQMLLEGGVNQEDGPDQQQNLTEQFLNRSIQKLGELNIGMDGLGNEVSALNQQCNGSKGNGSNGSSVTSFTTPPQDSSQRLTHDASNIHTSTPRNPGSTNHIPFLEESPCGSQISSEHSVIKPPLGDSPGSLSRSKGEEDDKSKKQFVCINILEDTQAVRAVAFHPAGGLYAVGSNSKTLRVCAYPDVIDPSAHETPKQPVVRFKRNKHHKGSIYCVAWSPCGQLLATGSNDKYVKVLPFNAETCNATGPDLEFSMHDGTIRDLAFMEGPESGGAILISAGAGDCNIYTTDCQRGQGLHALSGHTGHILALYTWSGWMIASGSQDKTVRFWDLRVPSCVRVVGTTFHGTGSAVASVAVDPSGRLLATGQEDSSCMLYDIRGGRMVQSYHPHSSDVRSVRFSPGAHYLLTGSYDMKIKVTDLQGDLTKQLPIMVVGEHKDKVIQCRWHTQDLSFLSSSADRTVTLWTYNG
Chain of UniProt Q6NUM6 (Q6NUM6 whole entry): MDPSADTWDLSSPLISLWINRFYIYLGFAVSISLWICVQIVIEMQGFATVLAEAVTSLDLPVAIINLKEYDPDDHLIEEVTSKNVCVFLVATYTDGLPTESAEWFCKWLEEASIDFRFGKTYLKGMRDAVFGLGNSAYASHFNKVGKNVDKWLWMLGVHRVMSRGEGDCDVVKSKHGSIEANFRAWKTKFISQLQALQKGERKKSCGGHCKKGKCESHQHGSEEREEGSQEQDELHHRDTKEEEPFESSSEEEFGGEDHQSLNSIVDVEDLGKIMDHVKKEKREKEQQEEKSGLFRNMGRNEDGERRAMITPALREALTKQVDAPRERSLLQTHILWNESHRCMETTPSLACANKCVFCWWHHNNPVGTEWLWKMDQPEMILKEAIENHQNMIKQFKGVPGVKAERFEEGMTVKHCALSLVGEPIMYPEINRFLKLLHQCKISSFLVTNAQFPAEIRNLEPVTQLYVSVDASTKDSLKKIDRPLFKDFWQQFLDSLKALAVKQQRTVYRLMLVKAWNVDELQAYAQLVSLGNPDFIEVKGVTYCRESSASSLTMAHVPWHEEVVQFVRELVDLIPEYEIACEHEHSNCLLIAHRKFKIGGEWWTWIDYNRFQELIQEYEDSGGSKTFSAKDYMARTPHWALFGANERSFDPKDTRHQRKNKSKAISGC
Chain of UniProt Q9H832 (Q9H832 whole entry, looked up): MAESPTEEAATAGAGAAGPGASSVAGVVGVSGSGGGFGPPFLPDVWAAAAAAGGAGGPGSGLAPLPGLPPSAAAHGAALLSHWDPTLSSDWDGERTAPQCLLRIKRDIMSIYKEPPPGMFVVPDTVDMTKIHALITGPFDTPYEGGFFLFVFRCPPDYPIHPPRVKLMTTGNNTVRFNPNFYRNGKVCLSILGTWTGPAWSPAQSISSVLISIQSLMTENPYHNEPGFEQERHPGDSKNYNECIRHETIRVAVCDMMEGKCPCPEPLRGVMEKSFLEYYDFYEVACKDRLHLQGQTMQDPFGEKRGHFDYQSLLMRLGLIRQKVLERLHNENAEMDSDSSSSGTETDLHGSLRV
Chain of UniProt Q9NPD8 (Q9NPD8 whole entry, looked up): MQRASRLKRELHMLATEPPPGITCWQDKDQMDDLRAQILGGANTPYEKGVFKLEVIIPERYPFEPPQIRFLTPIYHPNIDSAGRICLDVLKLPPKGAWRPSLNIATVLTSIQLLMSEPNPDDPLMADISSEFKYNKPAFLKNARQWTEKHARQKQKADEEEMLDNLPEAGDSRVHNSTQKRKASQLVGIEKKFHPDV

Target	probe-labelled cysteine peptide fold change (10 µM)	probe-labelled cysteine peptide fold change (50 µM)
XPC_Q01831_514_MCSDGEK (UniProt Q01831)	-0.0167	-0.0661
UBR4_Q5T4S7_1662_LCTFTITQK (UniProt Q5T4S7)	-0.119	-0.0801
WDR44_Q5JSH3_642_ECLCCFQHIDFVTAIAFHPR (UniProt Q5JSH3)	0.143	0.281
UBR4_Q5T4S7_4839+4841_QMEELIEEPGLTCCICR (UniProt Q5T4S7)	0.337	0.209
TXNIP_Q9H3M7_36_VIVEVCEVTR (UniProt Q9H3M7)	0.136	0.375
WDR26_Q9H7D7_238_CELTPLK (UniProt Q9H7D7)	-0.0356	-0.0732
TXNRD1_Q16881_625_QLDSTIGIHPVCAEVFTTLSVTK (UniProt Q16881)	0.301	0.194
TUBB1_Q9H4B7_12_MREIVHIQIGQCGNQIGAK (UniProt Q9H4B7)	0.489	0.674
TXNIP_Q9H3M7_49_ILACGVAK (UniProt Q9H3M7)	0.365	0.565
UBE2Z_Q9H832_243_NYNECIR (UniProt Q9H832)	-0.049	-0.0648
UGP2_Q16851_123_LNGGLGTSMGCK (UniProt Q16851)	-0.0886	-0.138
UBA1_P22314_234_DNPGVVTCLDEAR (UniProt P22314)	0.0251	-0.108
WWP2_O00308_186_HQPPSTNCFGGR (UniProt O00308)	-0.035	-0.168
USP4_Q13107_7_AEGGGCR (UniProt Q13107)	0.644	0.609
UAP1L1_Q3KQV9_271_LADPVFIGFCVLQGADCGAK (UniProt Q3KQV9)	-0.0621	-0.144
VPS18_Q9P253_947_ADLDELVAAECVYCGELMIR (UniProt Q9P253)	0.712	0.481
UFC1_Q9Y3C8_116_ICLTDHFKPLWAR (UniProt Q9Y3C8)	-0.522	-0.68
TXNRD1_Q16881_339_EYCISSDDLFSLPYCPGK (UniProt Q16881)	0.364	0.552
VCPIP1_Q96JH7_219_SQECLIPVHVDGDGHCLVHAVSR (UniProt Q96JH7)	-0.566	-1.68
WDR55_Q9H6Y2_5_TCEERPAEDGSDEEDPDSMEAPTR (UniProt Q9H6Y2)	-0.76	-0.645

Target	probe-labelled cysteine peptide fold change (10 µM)	probe-labelled cysteine peptide fold change (50 µM)
TUBG1_P23258_316_QTNHCYIAILNIIQGEVDPTQVHK<|>TUBG2_Q9NRH3_316_QTNHCYIAILNIIQGEVDPTQVHK (UniProt Q9NRH3+P23258)	0.00794	-0.013
UNK_Q9C0B0_100_YDEATGLCPEGDECPFLHR (UniProt Q9C0B0)	0.613	0.284
UAP1L1_Q3KQV9_271+278_LADPVFIGFCVLQGADCGAK (UniProt Q3KQV9)	0.0951	0.0877
VCP_P55072_105_LGDVISIQPCPDVK (UniProt P55072)	-0.0602	-0.113
USP6_P35125_1036_AQAEPINLDSCLR (UniProt P35125)	-0.111	-0.0406
TXNRD2_Q9NNW7_279_GCAPSR (UniProt Q9NNW7)	0.829	0.386
UBE2T_Q9NPD8_86_ICLDVLK (UniProt Q9NPD8)	-0.00663	0.103
VCP_P55072_174_VVETDPSPYCIVAPDTVIHCEGEPIKR (UniProt P55072)	0.0996	-0.0884
VEZF1_Q14119_327_TCMSEETSNQK (UniProt Q14119)	-0.186	-0.42
VPS39_Q96JC1_681_LICDFPFDGLLEER (UniProt Q96JC1)	0.145	0.086
VPS37A_Q8NEZ2_375_TICHCR (UniProt Q8NEZ2)	0.905	0.772
WDR91_A4D1P6_246_LGDSELAMVCSQR (UniProt A4D1P6)	-0.0616	-0.273
TYW1B_Q6NUM6_581_ELVDLIPEYEIACEHEHSNCLLIAHR (UniProt Q6NUM6)	0.268	0.256
UBR5_O95071_1942_SHNDEHSDVLPVLDVCSLK (UniProt O95071)	-0.586	-0.263
USP20_Q9Y2K6_8_DLCPHLDSIGEVTKEDLLLK (UniProt Q9Y2K6)	-0.12	-0.352
WDR47_O94967_322_SLNPALDGLTCGLTSHDK (UniProt O94967)	0.104	-0.116
VAV1_P15498_31_VTWDGAQVCELAQALR (UniProt P15498)	0.0648	0.411
WNK1_Q9H4A3_1135_VVECQLETHNR (UniProt Q9H4A3)	0.0982	0.156
TYK2_P29597_1140_CPCEVYHLMK (UniProt P29597)	-0.0795	-0.214
VARS_P26640_1185_CSIHLQLQGLVDPARELGK (UniProt P26640)	-0.114	-0.105
